Test results from paper PMC13494018.
A number with no mark means an inactive call. The rule behind the calls is not given here.

B1: design_608_fd41b8f9-4da9-4c78-93ec-aaa316ed4933_1926_dldesign_0_cycle1_af2pred (protein)
chain: DAEEEAKKLKEEAEKKLKEIKQMAKDGTATVEEIEKERKEGIEALKKAAKLVPEKKEEYAKLAEEIVEAYSDAYYESLKKERE
B2: design_608_fd41b8f9-4da9-4c78-93ec-aaa316ed4933_2179_dldesign_0_cycle1_af2pred (protein)
chain: MKEEEAKKAIEEAKKAIKEAREVGKELAKKDPSKKAFVDEAAKKLHELREKLAEAESLLKKDPEKAKKLAEEVKKKAKEIKKELEKA
B3: design_609_7ee6ce64-4629-41e8-bcb4-ba0da017284d_654_dldesign_0_cycle1_af2pred (protein)
chain: AAAEQAKLKAEAKALMAAMKAAGKAGDVAAVEAAAKAALAKAKELAKIDPALGSKLAAEIHETRAEALSTARKTREEKKKEEELKK
B4: design_609_7ee6ce64-4629-41e8-bcb4-ba0da017284d_143_dldesign_0_cycle1_af2pred (protein)
chain: EEEKKELLESESYAIQAAHAVAAKDPATAEEAKEAFEYVALVGVEKARELLEKAKTDAESLKAAVAEAKELAKEVKKKLE
B5: design_608_fd41b8f9-4da9-4c78-93ec-aaa316ed4933_2496_dldesign_0_cycle1_af2pred (protein)
chain: EEEVREEAERIRERAKEIAEKAKKLAEEAEKDPSKAKEAEEKSRKLAEELRELGERARELGDEEAARAAAEAAAVAHEARAEAYAIAN
B6: design_609_7ee6ce64-4629-41e8-bcb4-ba0da017284d_250_dldesign_0_cycle1_af2pred (protein)
chain: MEEVKKKAEKALKEAKAALKEAKALGNEEAIKAAEQAIKFAKKALEYAEKGDLNGAEAYLEAAKHALKVAKDAIKAAKKAA
B7: design_609_7ee6ce64-4629-41e8-bcb4-ba0da017284d_401_dldesign_0_cycle1_af2pred (protein)
chain: AIEELIKKGKERGEKAAKRVKEGTMTPEAAKDIFKNIIKELAKAGGEEEGKKIALEGADLLAEADPEFGKKFKKEVEKE
B8: design_609_7ee6ce64-4629-41e8-bcb4-ba0da017284d_97_dldesign_0_cycle1_af2pred (protein)
chain: NKLEEAKKAVKKLKELAKKAKEVAKDLKKTEELVKKAEEEYKKAIKLAREAAKEGDEETKKEAKKLAEEAHEAYNEALLALVKARE
B9: design_608_fd41b8f9-4da9-4c78-93ec-aaa316ed4933_2334_dldesign_0_cycle1_af2pred (protein)
chain: MTPEEKQEMVKQAVELVKNAKGAFDALEAADLIIEAYEKDPEAGKQAIEAAKAEAEKKIKENPLLGKTALRMIENAEIAMKNLE
B10: design_609_7ee6ce64-4629-41e8-bcb4-ba0da017284d_187_dldesign_0_cycle1_af2pred (protein)
chain: AEAEKAKAEEAAKVAEEKIKKVEKLDPKKAEELRKKLKEAMAKPDAYKAVAKVSHDAYEALAEAEWEKRK
B11: design_609_7ee6ce64-4629-41e8-bcb4-ba0da017284d_829_dldesign_0_cycle1_af2pred (protein)
chain: LEEELKKAIEEAKKAVKELKEAAKKRPLTPEEIAKLVTKVSNELGKVRFLSAEALVNKKYEKVGEEGRKAAKEIREEAKEAIKLSKEK
B12: design_609_7ee6ce64-4629-41e8-bcb4-ba0da017284d_123_dldesign_0_cycle1_af2pred (protein)
chain: GAKAVAAAAHDGYQAIAEASKDAEELKKAEEAGLKAVEETGKATGDTATAKAAKERLKRYADRELKKSKKKEEEKKKKLLE
B13: design_608_fd41b8f9-4da9-4c78-93ec-aaa316ed4933_2434_dldesign_0_cycle1_af2pred (protein)
chain: AAEEAIKKAKKIVEEAVKIMEEAGKKNPEYKEEFEKKNKKIKELLKEAEKLVKEGKKEEGIKTAVKAAHEAREAKAEAEWILRRN
B14: design_609_7ee6ce64-4629-41e8-bcb4-ba0da017284d_738_dldesign_0_cycle1_af2pred (protein)
chain: MEEALARIDAALKRAKELAKEAEKAGDKKAAAEMESAIAFAEQQRENALKGSPEYAKKAAEAAEAYTDRKIKRAEEIRKKK
B15: design_608_fd41b8f9-4da9-4c78-93ec-aaa316ed4933_2397_dldesign_0_cycle1_af2pred (protein)
chain: RDKLLMYVAAVRGAARIAKDDPEKGKEALEIETEELVEVMAKASEEEAAEAKELAVAAAAEVDPEIAEWVRKFIEEKLKEKR
B16: design_609_7ee6ce64-4629-41e8-bcb4-ba0da017284d_830_dldesign_0_cycle1_af2pred (protein)
chain: MESLKETFEKMAKLVKKFAEYLEKLDPEAGKKTLEILKKGEEAKTPSEAISLVLRAAVYGAKELGKYDKELALEKLEKVFDL
B17: design_609_7ee6ce64-4629-41e8-bcb4-ba0da017284d_287_dldesign_0_cycle1_af2pred (protein)
chain: MLKEEAKKVAEKGKKEGKYEEAIKELSEIAAKAYELAAEKLLDKETKEEGEKYREAARLARELGKELEKAA
B18: design_608_fd41b8f9-4da9-4c78-93ec-aaa316ed4933_2353_dldesign_0_cycle1_af2pred (protein)
chain: SNKEEADLLRELARAAKAAGAALAALAAADPSEAARAAALKAEFSQALFDAADGKLNEAEIKAIIARMEAVAAAA
B19: design_609_7ee6ce64-4629-41e8-bcb4-ba0da017284d_519_dldesign_0_cycle1_af2pred (protein)
chain: SEEAERELTLAKGYAELAKELAEQGPKAAKSAVKDAEKEAKEAEKIDPEVGKKAKELAEEAKKYVEEKEK

Biological target: VTCN1, Q7Z7D3
Sequence (Q7Z7D3 whole entry): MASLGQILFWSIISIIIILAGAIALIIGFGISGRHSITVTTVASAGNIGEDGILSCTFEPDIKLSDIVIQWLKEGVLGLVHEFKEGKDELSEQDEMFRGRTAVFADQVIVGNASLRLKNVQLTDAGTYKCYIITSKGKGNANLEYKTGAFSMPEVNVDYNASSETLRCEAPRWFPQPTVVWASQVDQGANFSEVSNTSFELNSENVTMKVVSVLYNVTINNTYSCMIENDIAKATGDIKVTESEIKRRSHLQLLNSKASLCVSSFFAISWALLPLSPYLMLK

Binder	binding in a display sort
B1	not found
B2	not found
B3	not found
B4	not found
B5	not found
B6	not found
B7	not found
B8	not found
B9	not found
B10	not found
B11	not found
B12	not found
B13	not found
B14	not found
B15	not found
B16	not found
B17	not found
B18	not found
B19	not found
